NPC1 prom act: qHTS Assay for NPC1 Promoter Activators. Huh7 NPC1 promoter luciferase reporter, 24 h. Potency, µM (series often up to 9.22 µM), inactives show at the top dose activation, usual class: activators. actives 2.4% (n = 320,000). AID 485313, 2010; also: % of control where 0% means no effect; nearly all actives have a fitted effect of over 60% in size
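Luciferase expression driven by the NPC1 promoter was measured in stably transfected Huh7 cells after a 24 h compound incubation, using a luciferase reagent and a luminescence read.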
Luc counter: Counterscreen for Luciferase (Kinase-Glo TM) Inhibition; AID 1379, 2008; Luciferin 4-monooxygenase (Photuris pensylvanica), Q27757; Potency, µM (titrated, usually from 38.3 µM), for inactives: at the highest dose activity change, negative = inhibition, most hits filed as inhibitors; actives 0.28% (n = 200,000); Kinase-Glo luciferase, ATP luminescence, 8 min; also: % is scaled to controls: 0 for no effect and ±100 for the full control effect; nearly all actives have a fitted effect of over 60% in size
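Recombinant Kinase-Glo luciferase, 10 uM ATP (linear range), luciferin; imidazole pH 7.2 / KCl / MgCl2 / Tween / BSA buffer; 8 min RT; luminescence.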
SMN2 splice enh: qHTS Assay for Enhancers of SMN2 Splice Variant Expression | actives 2.8% (n = 210,000) | Potency, µM (highest dose often 46.1 µM), inactives show at the highest dose activity change, positive = activation, actives largely listed as activators | HEK293 SMN2-luciferase splicing reporter, luminescence, 30-36 h; also: % of control where 0% means no effect; nearly all actives have a fitted effect of over 55% in size
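qHTS luciferase splicing reporter: luminescence rises when SMN2 exon 7 is included in transfected HEK293 cells. Compound exposure lasted 30-36 h at 37C, with 4.5 mM final sodium butyrate as control, followed by a ONE-Glo read.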
Rab9 promoter act: qHTS Assay for Rab9 Promoter Activators; Potency, µM (top dose mostly 9.22 µM), for inactives: at the top dose activation, negative = inhibition, hits mostly activators; Huh7 Rab9 promoter-luciferase reporter, luminescence, 24 h; actives 2.8% (n = 320,000); also: % of control where 0% means no effect; nearly all actives have a fitted effect of over 60% in size
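Rab9 promoter-driven luciferase in stably transfected Huh7 cells; 1500 cells/well rested 2 h, exposed to compound in DMSO for 24 h at 37 °C, 5% CO2. Luminescence read 10 min after adding luciferase reagent at ambient temperature.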
FLuc modulator: qHTS profiling assay for firefly luciferase inhibitor/activator using purifed enzyme and Km concentrations of substrates (counterscreen for miR-21 project). Luciferin 4-monooxygenase (Photinus pyralis), P08659. purified FLuc, Km substrates, luminescence inhibition. Potency, µM (titrated, usually from 57.5 µM), without a hit: at the top dose activity change, negative = inhibition, hits mostly inhibitors. actives 6.9% (n = 360,000). AID 588342, 2011;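 also: plate controls were vehicle for no effect and reference inhibitor for full effect; nearly all actives have a fitted effect of over 55% in size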
Target sequence (P08659 whole entry, looked up): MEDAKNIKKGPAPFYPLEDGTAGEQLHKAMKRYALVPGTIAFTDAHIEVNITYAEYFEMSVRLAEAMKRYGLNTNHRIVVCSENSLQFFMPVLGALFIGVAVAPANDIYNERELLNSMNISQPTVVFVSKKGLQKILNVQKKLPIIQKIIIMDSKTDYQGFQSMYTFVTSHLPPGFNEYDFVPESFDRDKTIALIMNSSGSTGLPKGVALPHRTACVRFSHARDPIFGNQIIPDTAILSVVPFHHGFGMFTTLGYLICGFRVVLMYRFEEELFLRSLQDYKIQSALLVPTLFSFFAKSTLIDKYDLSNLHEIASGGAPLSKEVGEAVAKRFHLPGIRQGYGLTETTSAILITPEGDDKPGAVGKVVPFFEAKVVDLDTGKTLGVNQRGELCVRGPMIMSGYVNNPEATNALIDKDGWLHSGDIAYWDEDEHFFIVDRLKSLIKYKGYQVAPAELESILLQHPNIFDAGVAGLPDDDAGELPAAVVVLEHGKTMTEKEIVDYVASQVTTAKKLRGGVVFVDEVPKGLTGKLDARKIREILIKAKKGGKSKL
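Purified P. pyralis luciferase (10nM final) with 10uM D-luciferin and 10uM ATP (Km levels) in 50mM Tris acetate pH 7.5, 10mM Mg acetate, 0.01% Tween-20, 0.05% BSA; qHTS 6-point titration, ~60 µM downward; luminescence read.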
ELG1 genotox: qHTS screen for small molecules that induce genotoxicity in human embryonic kidney (HEK293T) cells expressing luciferase-tagged ELG1. HEK293T ELG1-luciferase reporter, luminescence, 16 h. Potency, µM (series often up to 46 µM), for inactives: at the top dose activity change, positive = activation, hits mostly activators. actives 1.3% (n = 330,000). AID 504466, 2011; also: % of control where 0% means no effect; nearly all actives have a fitted effect of over 60% in size
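DMSO vehicle served as control against compound-treated ELG1-luciferase HEK293T cells; exposure lasted 16 hr at 37 °C and 5% CO2, followed by ONE-Glo luminescence detection after 30 min.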
Numbers without * were called inactive; ? = inconclusive; / = not tested or not shown; [ ] = another dose, or the depositor's remark. A selection: hits, their analogues and other compounds. The true share with any hit is near 7.4%. Calls follow the shape of the dose curve; as a rule, active = well fitted curve in the direction sought with a large enough effect; inconclusive = small, poorly fitted or top-dose-only effect, or another doubt; inactive = no such curve, though single readings can be large; an effect the other way counts as inactive or inconclusive. Potency is read from the fitted curve at half-maximal effect.

SMILES	NPC1 prom act	Luc counter	SMN2 splice enh	Rab9 promoter act	FLuc modulator	ELG1 genotox
Cc1ccccc1C(=O)NNC(=S)NC(=O)c1ccc(Cl)cc1Cl	0.1%	0.7%	9.6%	0.6%	2.1%	-2.7%
Cc1ccc(S(=O)(=O)Nc2ccc3nc(-c4cccn4C)[nH]c3c2)cc1	6.5%	-1.5%	8.91µM*	-0.5%	-15.9%	0.2%
COc1ccc(OCc2cc(C(=O)NC3CCc4ccccc43)no2)c(Cl)c1 (configuration not stated)	-6.1%	/	/	0.5%	-3.1%	-4.0%
O=C(CSc1nnc(SCc2ccccc2)s1)N/N=C/C=C/c1ccccc1[N+](=O)[O-]	-5.5%	-1.3%	7.5%	-3.3%	23.9µM*	0.1%
Cc1ccc(-n2ncc3c(SCC(=O)NNC(=O)C(C)C)ncnc32)cc1	24.3%	/	/	12.6%[1.84 µM]	7.57µM*	7.8%
O=C(c1ccc(F)cc1)N1CCC(C(=O)N2CCN(S(=O)(=O)c3cccc(Cl)c3)CC2)CC1	-0.6%	/	/	-7.2%	2.1%	-11.5%
O=C1CC[C@](CCc2nc3ccccc3[nH]2)(c2ccccc2)C(=O)N1	/	-5.2%[7.66 µM]	-12.0%[9.22 µM]	/	/	/
Cc1ccc(C(=O)Nc2ccc(C(=O)N/N=C/c3c[nH]c4ccccc34)cc2)cc1	10.9%	6.0%	9.9%	1.6%	?	2.6%
Cc1ccc(-c2onc3ccc(C=O)cc23)cc1	?	-1.3%	?	?	?	5.17µM*
COc1cc(/C=N/Nc2nc3ccccc3[nH]2)cc(OC)c1O	14.2%	/	/	20.6%	4.78µM*	14.3%
CC(=O)CSc1ncnc2c1cnn2-c1ccccc1	1.26µM*	-0.3%	11.2µM*	1.12µM*	7.57µM*	?
Cc1nc2cc(-c3cccc(F)c3)nn2c(N2CCN(C(=O)c3ccco3)CC2)c1C	3.6%	8.0%	12.5%	-1.1%	16.9µM*	?
CCOc1ccc(NC(=O)CSc2nnnn2-c2ccc(C(N)=O)cc2)cc1	-4.3%	/	/	0.9%	3.0%	15.6%
CCOC(=O)C1=C(COC(=O)COc2ccc(C#N)cc2)NC(=O)NC1C (configuration not stated)	1.7%	/	/	7.4%	-0.5%	5.3%
Cc1cccc(NC(=O)C2CCN(c3nnc(-n4c(C)ccc4C)s3)CC2)c1C	/	/	7.0%	/	-3.6%	/
COC(=O)c1ccc(N=NN2CCOCC2)cc1	?	-2.4%	11.2µM*	?	16.9µM*	?
Nc1[nH]n(-c2ccccc2)c(=O)c1N=Nc1ccc2c(c1)OCO2	3.55µM*	/	/	3.16µM*	2.39µM*	?
O=c1[nH]c(COc2ccc(Br)cc2Cl)nc2ccccc12	3.16µM*	/	/	3.55µM*	1.9µM*	7.3µM*
Cn1c(SCc2ccccc2F)nc2cccnc21	1.41µM*	-6.0%	12.6µM*	2.24µM*	9.53µM*	?
CC(=O)N/C(N)=N/c1nc2cc([N+](=O)[O-])ccc2o1	?	/	/	3.16µM*	?	?
COc1ccc(/C(C)=N/Nc2nc(C)c(C(C)=O)s2)cc1	-2.5%	/	/	-0.6%	?	3.4%
CN(C)c1ccc(C(=O)C(=O)c2ccccc2)cc1	17.6%	/	/	?	23.9µM*	16.7%
Clc1ccc(/C=N/Nc2nnc(Cl)c3ccccc23)cc1	?	-18.9%	11.2µM*	?	?	?
COc1ccc(-c2c(C)nc3c(-c4ccc(F)cc4)cnn3c2N)cc1	0.501µM*	/	/	0.447µM*	0.849µM*	?
Cc1cc(C)cc(NC(=O)NC(C)C2CCCO2)c1 (configuration not stated)	-1.4%	1.5%	/	-0.8%	?	-0.1%
SMILES	NPC1 prom act	Luc counter	SMN2 splice enh	Rab9 promoter act	FLuc modulator	ELG1 genotox
COc1ccc(N2CCN(Cc3nc4c(c(=O)[nH]c(=O)n4C)n3Cc3ccccc3)CC2)cc1	/	/	8.3%	/	-1.1%	/
COc1ccc(C(C(=O)NCCC(C)C)N(CCO)C(=O)c2snc(C(N)=O)c2N)cc1 (configuration not stated)	-0.7%	/	/	2.3%	-0.1%	3.1%
COc1ccc(OC)c(NC(=O)CSC2=NCCS2)c1	-2.1%	0.4%	53.4%	-2.6%	?	-7.5%
C=CCC(C)(O)C#Cc1ccccc1 (configuration not stated)	/	-0.3%	-0.5%	/	/	/
COc1ccc2cnn(-c3ccc(OC(F)(F)Cl)cc3)c(=O)c2c1OC	21.5%	/	/	25.6%	0.0%	4.4%
O=C(c1ccc(Cn2cc(Cl)c([N+](=O)[O-])n2)cc1)N1CCN(Cc2ccccc2)CC1	-13.2%	/	/	-23.2%	5.5%	-6.5%
CCCc1[nH]n(-c2nc3ccccc3s2)c(=O)c1C=NCCN1CCOCC1	17.7%	0.4%	41.0%	15.7%	16.9µM*	?
CCOC(=O)c1nc(Nc2cc(Cl)ccc2OC)c2ccccc2n1	2.0%	/	/	-1.2%	-2.6%	-12.0%
CCc1ccc2oc(-c3cc(NC(=O)c4cc([N+](=O)[O-])ccc4N4CCOCC4)ccc3Cl)nc2c1	/	/	6.3%	/	?	/
O=C(/C=C/NNC(=O)c1ccc(Cl)cc1)c1ccccc1	-0.9%	0.7%	6.6%	0.6%	?	-4.2%
COc1ncc2nc(-c3ccc(F)cc3)c(=O)n(C[C@H]3CCCO3)c2n1	/	-1.0%	-13.8%	/	/	/
CSc1nc(Cl)cc(Nc2ccc(O)cc2)n1	7.6%	0.6%	?	20.7%	?	?
CCc1cccc(NC(=O)CSc2ncc3c(n2)-c2cc(Cl)ccc2N(C)S3(=O)=O)c1	/	/	/	/	0.9%	/
O=C(COc1ccccc1)c1cn(CC(=O)N2CCCC2)c2ccccc12	-0.6%	-2.9%	-8.3%	-1.8%	21.3µM*	0.9%
O=C(Nc1nc2ccc([N+](=O)[O-])cc2s1)c1ccco1	1.58µM*	-2.7%	3.55µM*	0.794µM*	2.13µM*	-10.4%
O=C(/C=C/c1ccccc1Cl)c1ccc(O)cc1	-4.0%	/	/	1.2%[1.84 µM]	9.53µM*	13.5%
CC(C)(C)C(=O)C1C(=O)c2ccccc2C1=O	/	/	-5.2%	/	/	/
O=C(NCCOc1ccccc1F)c1ccc2c(=O)n3c(nc2c1)CCC3	2.82µM*	/	/	2.24µM*	6.01µM*	?
CCCCC1=CC2=C(OC(C)=O)C(=O)C(C)(OC(=O)c3ccc(Cl)nc3)C(=O)C2=CO1 (configuration not stated)	/	0.3%	-10.5%	/	/	/
Oc1ccc(N2CCN(C(=S)NCCc3ccccc3)CC2)cc1	?	7.1%	-49.0%	18.2%	?	3.3%

Assay outcomes deposited in PubChem BioAssay by National Center for Advancing Translational Sciences (NCATS).
